About 960 (1.5%) of roughly 66,000 compounds showed an effect of 50% or more. The sample holds strong results, similar compounds and a random draw of the others, so the mix is not that of the screen.
Test system: Trypanosoma brucei
Assay: Trypanosoma brucei 72 hour study
Type: functional, organism-based
Set-up: scale not given: in the data most compounds retested in dose-response had high values

CCc1cnc(CN(C)C2CCN(CCn3cc(C#N)cn3)C2)o1 (centres undefined)
Percent Effect (30.3 µM, […]): -0.7137%

Cl.Cn1nc(C2CCN(C(=O)Cc3ccsc3)CC2)c2cccnc21
Percent Effect (30.3 µM, […]): 16.05%

Cc1ccc(C)c(CS(=O)(=O)CC(=O)Nc2ccc(F)cc2F)c1
Percent Effect (30.3 µM, […]): 17.81%

CCS(=O)(=O)CC(=O)NC(C)c1ccc(F)cc1F (centres undefined)
Percent Effect (30.3 µM, […]): -61.88%

Cc1ccc(C)c(CS(=O)(=O)CC(=O)NC(C)c2ccc(F)cc2F)c1 (centres undefined)
Percent Effect (30.3 µM, […]): 56.23%

CS(=O)(=O)NC1CCN(C(=O)c2cc3ccccc3s2)C1 (centres undefined)
Percent Effect (30.3 µM, […]): -42.34%

CCC[C@@H]1CN(C(=O)c2cc3ccccc3s2)C[C@H]1NS(C)(=O)=O
Percent Effect (30.3 µM, […]): 55.32%

CCC[C@@H]1CN(C(=O)c2cnc3ccccc3c2)C[C@H]1NS(C)(=O)=O
Percent Effect (30.3 µM, […]): -86.77%

CNc1ncc2c(n1)CN(c1cccc(OC)c1)C2=O
Percent Effect (30.3 µM, […]): 5.042%

O=C(CN1C(=O)CCC1=O)NCCc1nc(C2CC2)cc(C(F)(F)F)n1
Percent Effect (30 µM, 30.03 µM): -18.17%

Clc1ccc(C2(CNC3=NCCN3)CCCCC2)cc1.I
Percent Effect (30 µM, 30.03 µM): 18.91%

CCc1ccc(CN(Cc2ccco2)C(C)C(C)C)nc1 (centres undefined)
Percent Effect (30 µM, 30.03 µM): -19.36%

CC(C)C(C)N(Cc1ccccn1)Cc1ccco1 (centres undefined)
Percent Effect (30 µM, 30.03 µM): -27.64%

CC(C)C(C)N(Cc1cnc2ccccc2n1)Cc1ccco1 (centres undefined)
Percent Effect (30 µM, 30.03 µM): 81.63%

CCc1c(C)nc(N)nc1N1CCCC(c2nc(CCOC)no2)C1 (centres undefined)
Percent Effect (30 µM, 30.03 µM): -46.14%

C[C@@H]1CN(Cc2cccc(F)c2)C[C@]12CCN(Cc1cccnc1)C2=O.O=C(O)C(F)(F)F.O=C(O)C(F)(F)F
Percent Effect (30.3 µM, […]): -74.2%

CCc1nnc2n1CCN(Cc1ncc(-c3ccc(Cl)cc3)o1)C2
Percent Effect (30.3 µM, […]): -0.05411%

Cc1cc(C[C@@H]2CCC[C@H]2NCc2ccccc2F)on1.O=C(O)CC(O)(CC(=O)O)C(=O)O
Percent Effect (30.3 µM, […]): 34.89%

CCCOc1ccccc1CN[C@@H]1CCC[C@H]1Cc1cc(C)no1.O=C(O)CC(O)(CC(=O)O)C(=O)O
Percent Effect (30.3 µM, […]): 97.97%

Cc1cc(C[C@@H]2CCC[C@H]2NCc2ccccc2C)on1.O=C(O)CC(O)(CC(=O)O)C(=O)O
Percent Effect (30.3 µM, […]): -2.54%

NC(=O)Cn1cc(NC(=O)NCCN2CCc3ccccc3C2)cn1
Percent Effect (10 µM): -24.97%

O=C(NC[C@H]1CCCC[C@H]1O)c1ccc2nc(-c3ccco3)[nH]c2c1
Percent Effect (30.3 µM, […]): 17.46% | Percent Effect (10 mM, 10 mM as filed; unlikely as a test dose): -68.89%

O=C(NC[C@H]1CCCC[C@H]1O)c1cccc2[nH]c(-c3ccco3)nc12
Percent Effect (30.3 µM, […]): 13.65% | Percent Effect (10 mM, 10 mM as filed; unlikely as a test dose): -65.92%

O=C(NC[C@H]1CCCC[C@H]1O)c1cccc2[nH]c(-c3cccs3)nc12
Percent Effect (30.3 µM, […]): 101.4% | Percent Effect (10 mM, 10 mM as filed; unlikely as a test dose): 77.67%

Cc1ccc(CN2C[C@@H](OCc3csc(C)n3)[C@H]3COC[C@H]32)s1.O=C(O)C(F)(F)F
Percent Effect (30 µM, 30.03 µM): -8.753%

COc1ccc(CNC2CCc3ncnn3C2)cc1OCC1CC1 (centres undefined)
Percent Effect (30 µM, 30.03 µM): -28.92%

Cc1cc(-c2cnc(NC3CC3)nc2-c2ccc(C)o2)on1
Percent Effect (30 µM, 30.03 µM): 25.68%

Cc1cc(-c2cnc(NC3CCCC3)nc2-c2ccc(C)o2)on1
Percent Effect (30.3 µM, […]): 59.7%

Cc1occc1-c1nc(NC2CCCC2)ncc1-c1ccccn1
Percent Effect (30.3 µM, […]): 66.93%

Cc1cc(-c2cnc(NC3CCCCC3)nc2-c2ccco2)on1
Percent Effect (30.3 µM, […]): 43.12%

Cc1cc(-c2cnc(NC3CC3)nc2-c2ccco2)on1
Percent Effect (30.3 µM, […]): 20.38%

Cc1cc(-c2cnc(NC3CCCC3)nc2-c2ccoc2)on1
Percent Effect (30.3 µM, […]): 19.37%

Cc1cc(-c2cnc(NC3CC3)nc2-c2ccoc2C)on1
Percent Effect (30.3 µM, […]): 6.625%

Cc1cc(-c2cnc(NC3CCCC3)nc2-c2ccoc2C)on1
Percent Effect (30.3 µM, […]): 30.38%

Cc1cc(-c2cnc(NC3CCCC3)nc2-c2ccco2)on1
Percent Effect (30.3 µM, […]): 60.69%

CN(Cc1ccc2c(c1)OCCO2)Cc1nc2c(cnn2C)c(=O)[nH]1
Percent Effect (30.3 µM, […]): 4.999%

CS(=O)(=O)N1CCO[C@@H]2CCN(Cc3ccncc3)CC[C@H]21.O=C(O)C(F)(F)F.O=C(O)C(F)(F)F
Percent Effect (30.3 µM, […]): -50.12%

COc1ccc(Cl)cc1S(=O)(=O)N1C[C@@H]2CC[C@H](C1)N(C)C2=O
Percent Effect (30 µM, 30.03 µM): 12.03%

O=C(O)C(F)(F)F.O=c1ccc2c(n1CC1CCOCC1)CCN(Cc1ccoc1)CC2
Percent Effect (30 µM, 30.03 µM): -13.76%

COCCNC(=O)[C@H]1CN(Cc2cccs2)C[C@H]2OCC[C@@H]12.O=C(O)C(F)(F)F
Percent Effect (30 µM, 30.03 µM): -47.27%

Cc1ccc(CN2C[C@@H]3CCCO[C@@H]3[C@H](N(C)Cc3ccco3)C2)s1.O=C(O)C(F)(F)F.O=C(O)C(F)(F)F
Percent Effect (30 µM, 30.03 µM): 26.16%

COCCN1CCOCC12CCN(c1cnccn1)CC2.O=C(O)C(F)(F)F
Percent Effect (30.3 µM, […]): -82.27%

Cn1c(C2CC2)nc2c1CCN(CCOc1ccccc1C#N)C2
Percent Effect (30.3 µM, […]): 73.03% | Percent Effect (10 mM, 10 mM as filed; unlikely as a test dose): 81.28%

Cn1c(C2CC2)nc2c1CCN(CCOc1ccc(C#N)cc1)C2
Percent Effect (30 µM, 30.03 µM): 41.84%

Cn1c(C2CC2)nc2c1CCN(CCOc1cccc(F)c1)C2
Percent Effect (30.3 µM, […]): 33.25% | Percent Effect (10 mM, 10 mM as filed; unlikely as a test dose): -49.38%

Cc1cc(CN2CCN(C(=O)NC(C)Cn3ccnc3)CC2)on1 (centres undefined)
Percent Effect (30.3 µM, […]): -36.86%

O=C(N1CCOCC1)[C@@]12CCO[C@@H]1CCN(C1CCCCC1)C2.O=C(O)C(F)(F)F
Percent Effect (30 µM, 30.03 µM): -10.39%

O=C(N1CCCO1)[C@@]12CCO[C@@H]1CCN(C1CCCCC1)C2.O=C(O)C(F)(F)F
Percent Effect (30 µM, 30.03 µM): 51.2%

O=C(N1CCOCC1)[C@@]12CCO[C@@H]1CCN(C1CCC1)C2.O=C(O)C(F)(F)F
Percent Effect (30 µM, 30.03 µM): -13.96%

Cc1nnn2c1COC(CNCc1nccs1)C2.O=C(O)C(F)(F)F (centres undefined)
Percent Effect (30 µM, 30.03 µM): 2.897%

Cc1cnn(CCNCC(O)COc2cc(Cl)ccc2Cl)c1 (centres undefined)
Percent Effect (10 µM): 13.76%

CC(C)NC(=O)C1(Cc2ccccc2-c2cncnc2)CCCNC1 (centres undefined)
Percent Effect (30.3 µM, […]): -17.52%

CC(C)NC(=O)C1(Cc2ccccc2-c2ccccc2)CCCNC1 (centres undefined)
Percent Effect (30.3 µM, […]): -11.23%

CC(C)CNC(=O)C1(Cc2ccccc2-c2ccccc2)CCNC1 (centres undefined)
Percent Effect (30.3 µM, […]): -113.5%

NC(=O)C1(Cc2ccccc2-c2cncnc2)CCCNC1 (centres undefined)
Percent Effect (30.3 µM, […]): -3.769%

CC(C)NC(=O)C1(Cc2ccccc2-c2cccs2)CCNC1 (centres undefined)
Percent Effect (30.3 µM, […]): 100.3%

Cl.O=C(O)C1(Cc2ccc(-c3cccs3)cc2)CCNC1 (centres undefined)
Percent Effect (30.3 µM, […]): 15.36%

Cl.O=C(O)C1(Cc2cccc(-c3cccs3)c2)CCCNC1 (centres undefined)
Percent Effect (30.3 µM, […]): -23.63%

CC(C)CNC(=O)C1(Cc2ccccc2-c2cccs2)CCNC1 (centres undefined)
Percent Effect (30.3 µM, […]): 100.9%

O=C(NC1CC1)C1(Cc2ccccc2-c2ccncc2)CCOCC1
Percent Effect (30.3 µM, […]): -2.257%

Cl.O=C(N1CCCC1)C1(Cc2ccc(-c3cccs3)cc2)CCNC1 (centres undefined)
Percent Effect (30.3 µM, […]): 100.9%

Cc1ccc(-c2ccccc2CC2(C(=O)NC(C)C)CCCNC2)cc1 (centres undefined)
Percent Effect (30.3 µM, […]): 73.8%

O=C(NCCO)C1(Cc2ccccc2-c2ccncc2)CCOCC1
Percent Effect (30.3 µM, […]): -12.36%

COc1ccccc1CN(C)C(=O)CN1CC(n2nc(C)cc2C)C1
Percent Effect (30 µM, 30.03 µM): 35.21%

CCC(NC(=O)C1CCN(S(C)(=O)=O)CC1)c1ccc(OC)cc1 (centres undefined)
Percent Effect (30 µM, 30.03 µM): -21.57%

Cl.O=C(NCc1ccccc1F)C1=NOC2(CCNC2)C1 (centres undefined)
Percent Effect (30 µM, 30.03 µM): 32.02%

O=C(O)C(F)(F)F.O=C(O)C(F)(F)F.c1cncc(OCC2CN(Cc3nccs3)Cc3nccn3C2)c1 (centres undefined)
Percent Effect (30.3 µM, […]): -9.916%

O=C(NCCc1nnc2n1CCC2)NCC1(c2ccccc2)CC1
Percent Effect (30.3 µM, […]): 3.515%

Cc1nc[nH]c1CN1CCN(C(=O)CCC(F)(F)F)[C@H]2CS(=O)(=O)C[C@H]21
Percent Effect (30 µM, 30.03 µM): 50.6%

Cc1nc(N(C)C2CCCCC2)ncc1C(C)NC(=O)c1cccnc1 (centres undefined)
Percent Effect (30.3 µM, […]): -134.2%

O=C(O)C(F)(F)F.O=C(O)C(F)(F)F.O=C(c1cccnc1)N1CCn2nnc(COc3ccccn3)c2C1
Percent Effect (30 µM, 30.03 µM): 20.03%

CCn1cc(NC(=O)C(C)n2ncc(Cl)c2C)c(C(=O)NC)n1 (centres undefined)
Percent Effect (30 µM, 30.03 µM): -19.95%

CC(C)OCCCN(Cc1ccncc1)Cc1cc(F)ccc1F.Cl
Percent Effect (30.3 µM, […]): -3.291%

O=C(Cc1cccc(F)c1F)NC1COc2ccccc2C1=O (centres undefined)
Percent Effect (30.3 µM, […]): -49.3%

CCCNC(=O)c1cc2c(s1)CCN2C(=O)c1ccccc1
Percent Effect (30.3 µM, […]): -5.969%

Cc1cccc(OCC2CCCN(C(=O)CN(C)C3CCNCC3)C2)c1 (centres undefined)
Percent Effect (30 µM, 30.03 µM): 6.222%

COC(=O)[C@H](CCSC)NC(=O)Cn1ccc2c(Cl)cccc21
Percent Effect (30 µM, 30.03 µM): -28.3%

CCn1cc2c(n1)CN(Cc1ccncc1)CC2COCC1CC1.O=C(O)C(F)(F)F.O=C(O)C(F)(F)F (centres undefined)
Percent Effect (30 µM, 30.03 µM): 16.48%

CSc1nccc(N2CCC3(CCCN(Cc4cccc(C)c4)C3)C2)n1 (centres undefined)
Percent Effect (30.3 µM, […]): 99.66%

Cc1cnn(CCC(=O)N2CCN(C(=O)C3CC3)[C@@H]3CS(=O)(=O)C[C@@H]32)c1
Percent Effect (30 µM, 30.03 µM): 64.13%

O=C(CCc1ccco1)N1CCc2[nH]nc(COc3ccccc3)c2C1
Percent Effect (30 µM, 30.03 µM): -57.79%

Cc1nn(C)cc1CNCc1ccc(N(C)C)cc1
Percent Effect (30.3 µM, […]): -17.42%

Cc1cnc2n(c1=O)CC(C(=O)Nc1ccon1)CS2 (centres undefined)
Percent Effect (30 µM, 30.03 µM): -0.7773%

COc1cc(Cc2nc3c([nH]2)CC(C)(C)CNC3=O)cc(OC)c1
Percent Effect (30 µM, 30.03 µM): -74.64%

CN(C)C(=O)CN1C(=O)C[C@@H]2[C@@H]1CCN2Cc1cccc(C#N)c1.O=C(O)C(F)(F)F
Percent Effect (30.3 µM, […]): -180.8%

Cn1ccnc1C(=O)NCc1cnc2n1CCN(CC1CC1)CC2.O=C(O)C(F)(F)F.O=C(O)C(F)(F)F
Percent Effect (30.3 µM, […]): -46.77%

Cc1ccc(N(C)C2CCN(C(=O)c3ccsc3)CC2)nn1
Percent Effect (30 µM, 30.03 µM): 59.68%

CS(=O)(=O)NCc1cnc2n1CCN(Cc1cccnc1)CC2.O=C(O)C(F)(F)F.O=C(O)C(F)(F)F
Percent Effect (30 µM, 30.03 µM): -10.23%

O=C1NCC2(CCCN(Cc3ccccc3F)C2)Oc2ccccc21 (centres undefined)
Percent Effect (30.3 µM, […]): -8.26%

Cc1cccnc1NCCNC(=O)c1cnc(-c2ccccn2)nc1O
Percent Effect (30 µM, 30.03 µM): 99.84%

CCNC(=O)NCCc1csc(N2CCCC2)n1
Percent Effect (30 µM, 30.03 µM): -10.34%

O=C(O)C(F)(F)F.O=C(c1ncccn1)N1C[C@H]2CCC[C@@]2(COc2ccccn2)C1
Percent Effect (30 µM, 30.03 µM): 19.9%

CN(CC1COc2ccccc2O1)C(=O)C1=NN(C)C(=O)CC1 (centres undefined)
Percent Effect (30 µM, 30.03 µM): -29.23%

Cc1nn(C)c2nc(-c3ccccn3)nc(NCCC3CCCN3C)c12 (centres undefined)
Percent Effect (30 µM, 30.03 µM): -75.32%
